Records with an inconclusive call do not appear. Activity calls are given as the source filed them. Unless noted, calls come from the whole dose curve; as a rule, active = well fitted curve in the direction sought with a large enough effect; inconclusive = small, poorly fitted or top-dose-only effect, or another doubt; inactive = no such curve, though single readings can be large; an effect the other way counts as inactive or inconclusive.
Tests used:
[1] = Quantitative High-Throughput drug screen in 47 multiple myeloma cell lines against the NCATS MIPE library collection: OCIMY7_PLB cell viability assay (AID 1918987); note: potency is the fitted concentration of half-maximal effect; nearly all actives have a fitted effect of over 65% in size
Method in brief: (§1)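 MIPE 4.0 approved/investigational drugs; 500 cells/well; 48 h 37 °C humidified 5% CO2; CTG luminescence readout; DMSO = 100%, media = 0% viability.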

[2] = Quantitative High-Throughput drug screen in 47 multiple myeloma cell lines against the NCATS MIPE library collection: OCIMY5_PLB cell viability assay (AID 1918988); note: potency is the fitted concentration of half-maximal effect; nearly all actives have a fitted effect of over 65% in size
Method in brief: as §1

[3] = Quantitative High-Throughput drug screen in 47 multiple myeloma cell lines against the NCATS MIPE library collection: OPM1_PLB cell viability assay (AID 1918989); note: potency is the fitted concentration of half-maximal effect; nearly all actives have a fitted effect of over 40% in size
Method in brief: as §1

[4] = Quantitative High-Throughput drug screen in 47 multiple myeloma cell lines against the NCATS MIPE library collection: XG6_PLB cell viability assay (AID 1919865); note: potency is the fitted concentration of half-maximal effect; nearly all actives have a fitted effect of over 40% in size
Method in brief: as §1

[5] = Quantitative High-Throughput drug screen in 47 multiple myeloma cell lines against the NCATS MIPE library collection: XG1_PLB cell viability assay (AID 1919866); note: potency is the fitted concentration of half-maximal effect; nearly all actives have a fitted effect of over 35% in size
Method in brief: as §1

[6] = Quantitative High-Throughput drug screen in 47 multiple myeloma cell lines against the NCATS MIPE library collection: VP6_DJ cell viability assay (AID 1919867); note: potency is the fitted concentration of half-maximal effect; nearly all actives have a fitted effect of over 40% in size
Method in brief: as §1

[7] = Quantitative High-Throughput drug screen in 47 multiple myeloma cell lines against the NCATS MIPE library collection: PE2_PLB cell viability assay (AID 1919869); note: nearly all actives have a fitted effect of over 35% in size; note: potency is the fitted concentration of half-maximal effect
Method in brief: as §1

[8] = Quantitative High-Throughput drug screen in 47 multiple myeloma cell lines against the NCATS MIPE library collection: KMS11_JCRBsus cell viability assay (AID 1919873); note: nearly all actives have a fitted effect of over 50% in size; note: potency is the fitted concentration of half-maximal effect
Method in brief: as §1

[9] = qHTS for identification of novel therapeutic agents for treatment of microphthalmiaassociated transcription factor (MiT) renal cell carcinoma (RCC) (AID 1963991; calls by dose curve; note: potency is the fitted concentration of half-maximal effect); settings: CellTiter-Glo, 48 h; for z-score: stronger effect = lower value
Method in brief: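 Three TFE3-fusion RCC cell lines (UOK109, UOK124, UOK145), 500 cells/well, were exposed to the 1912-compound MIPE 4.0 library for 48 hours at 37 C. Viability was read by CellTiter-Glo luminescence, normalised to DMSO (100%) and empty wells (0%), with 11-concentration curve fits.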

[10] = Quantitative High-Throughput drug screen in 47 multiple myeloma cell lines against the NCATS MIPE library collection: SKMM1_PLB cell viability assay (AID 1919863); settings: SKMM1 myeloma viability, CellTiter-Glo ATP, 48 h; viability: stronger effect = lower value; note: potency is the fitted concentration of half-maximal effect; nearly all actives have a fitted effect of over 35% in size
Method in brief: as §1

[11] = Quantitative High-Throughput drug screen in 47 multiple myeloma cell lines against the NCATS MIPE library collection: U266_ATCC cell viability assay (AID 1919864); note: nearly all actives have a fitted effect of over 35% in size; note: potency is the fitted concentration of half-maximal effect
Method in brief: as §1

[12] = Quantitative High-Throughput drug screen in 47 multiple myeloma cell lines against the NCATS MIPE library collection: UTMC2_PLB cell viability assay (AID 1919868); settings: CellTiter-Glo ATP luminescence, 48 h; viability (% of DMSO control): at 45.8 µM (top of the series) unless noted; note: potency is the fitted concentration of half-maximal effect; nearly all actives have a fitted effect of over 55% in size
Method in brief: as §1

[13] = Quantitative High-Throughput drug screen in 47 multiple myeloma cell lines against the NCATS MIPE library collection: PCM6_Riken cell viability assay (AID 1919870); note: potency is the fitted concentration of half-maximal effect; nearly all actives have a fitted effect of over 30% in size
Method in brief: as §1

[14] = Quantitative High-Throughput drug screen in 47 multiple myeloma cell lines against the NCATS MIPE library collection: RPMI8226_ATCC cell viability assay (AID 1919871); note: potency is the fitted concentration of half-maximal effect; nearly all actives have a fitted effect of over 30% in size
Method in brief: as §1

[15] = Quantitative High-Throughput drug screen in 47 multiple myeloma cell lines against the NCATS MIPE library collection: OPM2_DSMZ cell viability assay (AID 1919872); note: nearly all actives have a fitted effect of over 30% in size
Method in brief: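 Myeloma cells (500 per well) were exposed to MIPE 4.0 compounds by pin transfer and incubated 48 hours at 37C, 5% CO2. Viability was read as ATP by CellTiter-Glo luminescence, normalised to DMSO (100%) and media-only (0%) wells.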

[16] = Quantitative High-Throughput drug screen in 47 multiple myeloma cell lines against the NCATS MIPE library collection: KMS28BM_JCRB cell viability assay (AID 1919874); note: nearly all actives have a fitted effect of over 35% in size; note: potency is the fitted concentration of half-maximal effect
Method in brief: as §1

[17] = qHTS profiling for inhibitors of Plasmodium falciparum proliferation (AID 504749); note: potency is the fitted concentration of half-maximal effect; nearly all actives have a fitted effect of over 60% in size; settings: P. falciparum in erythrocytes, SYBR Green DNA, 72 h
Method in brief: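 Parasite proliferation within erythrocytes, 72 h exposure. Endpoint: SYBR Green I fluorescence after overnight lysis at room temperature. Controls: 0.29 uM artemisinin, DMSO.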

[18] = qHTS drug screen for cell cycle checkpoint inhibitors in PARPi-resistant BRCA-mutant ovarian cancer cell lines. (AID 1963452; calls by dose curve); settings: PEO1/OlaR viability, CellTiter-Glo luminescence, 96 h, stronger effect = lower value
Method in brief: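 PEO1, PEO4 and PEO1/OlaR ovarian cancer cells, 600 per well, exposed 96 h at 37C to a dilution series. Viability read by CellTiter-Glo luminescence, normalized to DMSO and empty wells; activity summarized as Z-AUC.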

[19] = TFE3-RCC UOK109 viability, measured here: UOK109 Z-AUC
[20] = TFE3-RCC viability, measured here: UOK124 Z-AUC
[21] = TFE3-RCC viability, measured here: UOK145 Z-AUC
[22] = measured here: PEO1 parental Z-AUC

Cc1c(NC(=O)OC[C@@H]2COCCN2)cn2ncnc(Nc3ccc4c(cnn4Cc4cccc(F)c4)c3)c12
-2.05: z-score [9, 21]
-1.82: z-score [9, 19]
-1.81: z-score [9, 20]
active: Potency [1] 590 nM | Potency [2] 16.6 nM | Potency [3] 4180 nM | Potency [4] 37.2 nM | Potency [5] 83.3 nM | Potency [6] 1870 nM | Potency [7] 5260 nM | Potency [8] 26400 nM | Potency ([9]; TFE3-RCC UOK109 viability, active = Z-AUC below -0.8 in all three lines) 118 nM

Nc1ccn([C@@H]2O[C@H](CO)[C@H](O)C2(F)F)c(=O)n1
active: Potency [1] 1 nM | Potency [2] 5900 nM | Potency [10] 26.4 nM | Potency [11] 14800 nM | Potency [4] 74.3 nM | Potency [5] 20.9 nM | Potency [6] 526 nM | Potency [12] 14.8 nM | Potency [7] 332 nM | Potency [13] 1870 nM | Potency [14] 469 nM | Potency [8] 296 nM | Potency [16] 5260 nM | Potency ([17]; parasite line A) 5620 nM | Potency ([17]; parasite line B) 316 nM
inactive: Potency [15]

CC(=O)c1c(C)c2cnc(Nc3ccc(N4CCNCC4)cn3)nc2n(C2CCCC2)c1=O
active: Potency [2] 11800 nM | Potency [10] 16600 nM | Potency [11] 20900 nM | Potency [4] 14800 nM | Potency [5] 14800 nM | Potency [7] 18700 nM | Potency [14] 2090 nM | Potency [8] 20900 nM | Potency [16] 23500 nM

COc1ccc(CC2c3cc(OC)c(OC)cc3CC[N+]2(C)CCC(=O)OCCCCCOC(=O)CC[N+]2(C)CCc3cc(OC)c(OC)cc3C2Cc2ccc(OC)c(OC)c2)cc1OC (centres undefined)
0.569: Z-AUC [18, 22]
1.48: z-score [9, 20]
1.15: z-score [9, 21]
inactive: viability (% of DMSO control) [11] 135% [at 5.15 µM] | viability (% of control) [7] 81% [at 5.15 µM] | viability (% of DMSO) [15] 116% [at 5.15 µM] | viability (% of control) [8] 114% [at 5.15 µM] | viability, % of control [16] 110% [at 5.15 µM] | Z-AUC [18] 0.349
active: Potency [1] 4130 nM | Potency [5] 1460 nM
1.41: z-score [9, 19]
0.213: Z-AUC ([18]; measured here: PEO4 Z-AUC)

CCc1cc2c(cc1N1CCC(N3CCOCC3)CC1)C(C)(C)c1[nH]c3cc(C#N)ccc3c1C2=O
-0.229: Z-AUC [18, 22]
inactive: Z-AUC [18] 0.0393
active: Potency [1] 1480 nM
-0.554: Z-AUC ([18]; measured here: PEO4 Z-AUC)

From PubChem BioAssay (NCATS)
